# PubChem BioAssay AID1159580 (chemical genetic matrix, 2015)
# About 2,000 (36%) of roughly 5,500 compounds were called active. Roughly 18% stayed inconclusive and do not appear here. This is one part of the list. A number with no mark means an inactive call. No stated cut-off is given here; in the data, active means normalized growth mostly below about 0.91 (no sharp cut-off); inconclusive means no clear call, values can overlap the other calls; inactive means mostly above about 0.92.
# Experiment: chemical genetic growth profiling, strain panel (AID 1159580);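 further: tested at 20 µM; growth read once vehicle control cultures reached saturation at 30 °C; 1 = growth at the plate median or of vehicle wells; lower values mean less growth of the strain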
# Conditions: S. cerevisiae deletion strains, growth OD
smiles,measurement,setting,value
COc1cc(CC(C)N)c(OC)cc1I (configuration not stated),normalized growth,"locus YAL040C, strain CLN3, active compounds read low",0.975
same,normalized growth,"locus YCL061C, strain MRC1 (second series), active compounds read low",1
same,normalized growth,"locus YDR363W, strain ESC2, active compounds read low",1.04
same,normalized growth,"locus YER002W, strain NOP16, active compounds read low",1.03
same,normalized growth,"locus YJR075W, strain HOC1, active compounds read low",1.01
same,normalized growth,"locus YMR307W, strain GAS1, active compounds read low",0.996
same,normalized growth,"locus YNL175C, strain NOP13, active compounds read low",0.995
same,normalized growth,"locus YNL197C, strain WHI3, active compounds read low",1.02
same,normalized growth,"locus YNL224C, strain SQS1, active compounds read low",0.997
same,normalized growth,"locus YNL322C, strain KRE1, active compounds read low",1
same,normalized growth,"locus YOR083W, strain WHI5 (second series), active compounds read low",0.984
same,normalized growth,"locus YPL055C, strain LGE1, active compounds read low",1.03
same,normalized growth,"locus YPL241C, strain CIN2, active compounds read low",0.991
CC1=CC(=O)c2c(O)cccc2C1=O,normalized growth,"locus YAL021C, strain ccr4, active compounds read low",0.0614 (active)
same,normalized growth,"locus YAL026C, strain drs2, active compounds read low",0.0573 (active)
same,normalized growth,"locus YAL030W, strain snc1, active compounds read low",0.0538 (active)
same,normalized growth,"locus YBL061C, strain skt5, active compounds read low",0.0578 (active)
same,normalized growth,"locus YBR009C, strain hhf1, active compounds read low",0.0566 (active)
same,normalized growth,"locus YBR023C, strain chs3, active compounds read low",0.0593 (active)
same,normalized growth,"locus YBR171W, strain sec66, active compounds read low",0.0747 (active)
same,normalized growth,"locus YBR231C, strain swc5, active compounds read low",0.0608 (active)
same,normalized growth,"locus YBR279W, strain paf1, active compounds read low",0.0613 (active)
same,normalized growth,"locus YCL011C, strain gbp2, active compounds read low",0.053 (active)
same,normalized growth,"locus YCL016C, strain dcc1, active compounds read low",0.0629 (active)
same,normalized growth,"locus YCL069W, strain vba3, active compounds read low",0.058 (active)
same,normalized growth,"locus YCR088W, strain abp1, active compounds read low",0.0593 (active)
same,normalized growth,"locus YDL005C, strain med2, active compounds read low",0.0698 (active)
same,normalized growth,"locus YDL040C, strain nat1, active compounds read low",0.073 (active)
same,normalized growth,"locus YDR001C, strain nth1, active compounds read low",0.0551 (active)
same,normalized growth,"locus YDR069C, strain doa4, active compounds read low",0.0589 (active)
same,normalized growth,"locus YDR137W, strain rgp1, active compounds read low",0.103 (active)
same,normalized growth,"locus YDR159W, strain sac3, active compounds read low",0.139 (active)
same,normalized growth,"locus YDR195W, strain ref2",0.132 (active)
same,normalized growth,"locus YDR297W, strain sur2, active compounds read low",0.0527 (active)
same,normalized growth,"locus YDR334W, strain swr1, active compounds read low",0.063 (active)
same,normalized growth,"locus YDR335W, strain msn5, active compounds read low",0.0594 (active)
same,normalized growth,"locus YDR392W, strain spt3, active compounds read low",0.0748 (active)
same,normalized growth,"locus YEL003W, strain gim4, active compounds read low",0.0513 (active)
same,normalized growth,"locus YEL037C, strain rad23, active compounds read low",0.0601 (active)
same,normalized growth,"locus YEL061C, strain CIN8 (second series), active compounds read low",0.0564 (active)
same,normalized growth,"locus YER015W, strain faa2, active compounds read low",0.0571 (active)
same,normalized growth,"locus YER016W, strain bim1, active compounds read low",0.0586 (active)
same,normalized growth,"locus YER111C, strain swi4, active compounds read low",0.71 (active)
same,normalized growth,"locus YER155C, strain BEM2 (second series), active compounds read low",0.0832 (active)
same,normalized growth,"locus YFR010W, strain ubp6, active compounds read low",0.0636 (active)
same,normalized growth,"locus YGL167C, strain pmr1, active compounds read low",0.071 (active)
same,normalized growth,"locus YGL173C, strain kem1, active compounds read low",0.0648 (active)
same,normalized growth,"locus YGL227W, strain vid30, active compounds read low",0.0587 (active)
same,normalized growth,"locus YGL240W, strain doc1, active compounds read low",0.0736 (active)
same,normalized growth,"locus YGL253W, strain hxk2, active compounds read low",0.0519 (active)
same,normalized growth,"locus YHR013C, strain ard1, active compounds read low",0.101 (active)
same,normalized growth,"locus YHR027C, strain rpn1, active compounds read low",0.0589 (active)
same,normalized growth,"locus YHR030C, strain SLT2, active compounds read low",0.108 (active)
same,normalized growth,"locus YHR079C, strain IRE1, active compounds read low",0.123 (active)
same,normalized growth,"locus YHR142W, strain chs7, active compounds read low",0.0661 (active)
same,normalized growth,"locus YJL092W, strain hpr5, active compounds read low",0.061 (active)
same,normalized growth,"locus YJL095W, strain BCK1 (second series), active compounds read low",0.0545 (active)
same,normalized growth,"locus YJL095W, strain BCK1, active compounds read low",0.133 (active)
same,normalized growth,"locus YJL115W, strain asf1, active compounds read low",0.0773 (active)
same,normalized growth,"locus YJL129C, strain trk1, active compounds read low",0.653 (active)
same,normalized growth,"locus YJL154C, strain vps35, active compounds read low",0.0541 (active)
same,normalized growth,"locus YJL164C, strain tpk1, active compounds read low",0.0572 (active)
same,normalized growth,"locus YJL166W, strain qcr8, active compounds read low",0.0557 (active)
same,normalized growth,"locus YJL187C, strain SWE1, active compounds read low",0.0545 (active)
same,normalized growth,"locus YJR066W, strain TOR1, active compounds read low",0.00113 (active)
same,normalized growth,"locus YKL160W, strain elf1, active compounds read low",0.0646 (active)
same,normalized growth,"locus YKR026C, strain gcn3, active compounds read low",0.0585 (active)
same,normalized growth,"locus YKR091W, strain srl3, active compounds read low",0.0562 (active)
same,normalized growth,"locus YLL001W, strain dnm1, active compounds read low",0.0574 (active)
same,normalized growth,"locus YLL026W, active compounds read low",0.0541 (active)
same,normalized growth,"locus YLL041C, strain sdh2, active compounds read low",0.0519 (active)
same,normalized growth,"locus YLR027C, strain aat2, active compounds read low",0.0528 (active)
same,normalized growth,"locus YLR113W, strain HOG1, active compounds read low",0.191 (active)
same,normalized growth,"locus YLR221C, strain rsa3, active compounds read low",0.054 (active)
same,normalized growth,"locus YLR258W, strain gsy2, active compounds read low",0.056 (active)
same,normalized growth,"locus YLR262C, strain YPT6 (second series), active compounds read low",0.0717 (active)
same,normalized growth,"locus YLR320W, strain mms22, active compounds read low",0.0755 (active)
same,normalized growth,"locus YLR342W, strain FKS1, active compounds read low",0.0621 (active)
same,normalized growth,"locus YLR357W, strain rsc2, active compounds read low",0.113 (active)
same,normalized growth,"locus YLR370C, strain arc18, active compounds read low",0.0568 (active)
same,normalized growth,"locus YLR384C, strain iki3, active compounds read low",0.0609 (active)
same,normalized growth,"locus YML120C, strain ndi1, active compounds read low",0.0584 (active)
same,normalized growth,"locus YMR058W, strain fet3, active compounds read low",0.0576 (active)
same,normalized growth,"locus YMR125W, strain sto1, active compounds read low",0.0728 (active)
same,normalized growth,"locus YMR129W, active compounds read low",0.0547 (active)
same,normalized growth,"locus YMR205C, strain PFK2, active compounds read low",0.0815 (active)
same,normalized growth,"locus YMR231W, strain pep5, active compounds read low",0.0627 (active)
same,normalized growth,"locus YNL071W, strain lat1, active compounds read low",0.0579 (active)
same,normalized growth,"locus YNL183C, strain NPR1, active compounds read low",0.000686 (active)
same,normalized growth,"locus YNL209W, strain ssb2, active compounds read low",0.0563 (active)
same,normalized growth,"locus YNL248C, strain rpa49, active compounds read low",0.0708 (active)
same,normalized growth,"locus YNL322C, strain KRE1 (second series), active compounds read low",0.062 (active)
same,normalized growth,"locus YNR049C, strain mso1, active compounds read low",0.0527 (active)
same,normalized growth,"locus YOR001W, strain rrp6, active compounds read low",0.065 (active)
same,normalized growth,"locus YOR070C, strain gyp1, active compounds read low",0.0567 (active)
same,normalized growth,"locus YOR080W, strain dia2, active compounds read low",0.1 (active)
same,normalized growth,"locus YOR083W, strain WHI5, active compounds read low",0.0584 (active)
same,normalized growth,"locus YOR106W, strain vam3, active compounds read low",0.0629 (active)
same,normalized growth,"locus YOR231W, strain MKK1, active compounds read low",0.115 (active)
same,normalized growth,"locus YOR265W, strain rbl2, active compounds read low",0.0542 (active)
same,normalized growth,"locus YOR270C, strain vph1, active compounds read low",0.0962 (active)
same,normalized growth,"locus YOR290C, strain snf2, active compounds read low",0.906
same,normalized growth,"locus YPL051W, strain arl3, active compounds read low",0.0583 (active)
same,normalized growth,"locus YPL078C, strain atp4, active compounds read low",0.163 (active)
same,normalized growth,"locus YPL106C, strain sse1, active compounds read low",0.0924 (active)
same,normalized growth,"locus YPL240C, strain hsp82, active compounds read low",0.0548 (active)
same,normalized growth,"locus YPL256C, strain CLN2, active compounds read low",0.128 (active)
